This note sets out measurements from ChEMBL document CHEMBL1857833, “Screening and optimization of specific chemical series against human African Trypanosomiasis (HAT)”.

The structures appear in SMILES notation. Out of some 4,400 compounds screened, about 390 (8.9%) showed an effect of 50% or more. Many of the other results were omitted from the sample, so strong results are more common in it than they were.

The assay relates to Trypanosoma brucei. In words: DNDI: Inhibition of Human African Trypanosomiasis, SBRI 427, in vitro at 2 ug.mL-1. The assay is classed as functional.
By % inhibition is commonly meant the drop in the measured response relative to a control, in per cent. Turning to `CCOc1ccccc1-c1nc(CNC(C)c2ccccc2)co1` (stereo unspecified), the “% inhibition” value is on record as -8%.

As for `Cc1ccc(/C(=N/O)NC2CCc3ccccc32)c(OCc2ccccn2)n1` (stereo unspecified), the “% inhibition” value is reported as 5%.

As for `COc1cccc(N2CCN(Cc3coc(-c4ccc(F)cc4)n3)CC2)c1`, the “% inhibition” value is -1%.

With `c1csc(-c2nc(CNCC3CCCO3)co2)c1` (stereo unspecified), the “% inhibition” value is recorded as 2%.

For `CSc1ccccc1Oc1ncccc1/C(=N/O)N1CCN(c2ccccc2)CC1`, the “% inhibition” value is 22%.

With `Clc1cccc(N2CCN(Cc3coc(-c4ccco4)n3)CC2)c1`, the “% inhibition” value worked out at 10%.

For `CCCCN(C)Cc1coc(-c2cccs2)n1`, the “% inhibition” value was 15%.

On to `Cc1ccc(/C(=N/O)N2CCCc3ccccc32)c(Oc2ccc(F)c(F)c2)n1`, for which the “% inhibition” value is 21%.

For the compound `CCOc1ccccc1CN/C(=N\O)c1cccnc1Oc1cc(C)cc(C(C)C)c1`, the “% inhibition” value was -4%.

On to `CCOC(=O)CC(C)NCc1coc(-c2ccc(Cl)cc2Cl)n1` (stereo unspecified), for which the “% inhibition” value was -1%.

Take `Cc1ccccc1-c1nc(CNC2CCCCCC2)co1`: the “% inhibition” value amounted to 61%.

As to `O/N=C(\NC1CCc2ccccc21)c1ccc(Oc2ccc3oc4ccccc4c3c2)nc1` (stereo unspecified), the “% inhibition” value was determined as 19%.

For the compound `c1ccc(Oc2ccc(NCc3coc(-c4cccc5ccccc45)n3)cc2)cc1`, the “% inhibition” value is 1%.

`CCOc1ccc(-c2nc(CN(C)c3ccccc3)co2)cc1`: the “% inhibition” value worked out at -8%.

Regarding `CCC(CC)N/C(=N\O)c1cccnc1Oc1ccccc1F`, the “% inhibition” value was 96%.

For the compound `Cc1cccc(Oc2nc(C)ccc2/C(=N/O)NCC(C)C)c1`, the “% inhibition” value came to 94%.

Regarding `O/N=C(\NC1CCCC1)c1ccnc(Oc2ccc(F)c(Cl)c2)c1`, the “% inhibition” value is 96%.

On to `N#CCCN(Cc1coc(-c2ccc(C(F)(F)F)cc2)n1)CC1CCCO1` (stereo unspecified), for which the “% inhibition” value is listed as -3%.

Turning to `Cc1ccc(/C(=N/O)NC2CC2)c(OCc2ccncc2)n1`, the “% inhibition” value came out at 19%.

`CCOc1cccc(-c2nc(CN(C)Cc3cc(OC)c(OC)c(OC)c3)co2)c1`: the “% inhibition” value was 18%.

As to `CC1CC(N/C(=N\O)c2cccnc2Oc2c(F)c(F)cc(F)c2F)CC(C)(C)C1` (stereo unspecified), the “% inhibition” value is reported as -10%.

Regarding `CCOc1ccccc1CN/C(=N\O)c1cccnc1OC1CCC1`, the “% inhibition” value worked out at 5%.

On to `COC(=O)c1cn(Cc2coc(-c3ccc(Br)cc3)n2)cn1`, for which the “% inhibition” value was found to be 16%.

Take `O/N=C(\NC1CCC1)c1cccnc1Oc1ccc2c(c1)CCCC2`: the “% inhibition” value was found to be 100%.

Consider `CCOc1ccc(-c2nc(CN3CCC(N4CCCCC4)CC3)co2)cc1`, for which the “% inhibition” value is given as 9%.

Turning to `COCCCNCc1coc(-c2ccccc2)n1`, the “% inhibition” value was 38%.

As for `Cc1ccc(/C(=N/O)NC(C)C)c(OCc2ccccn2)n1`, the “% inhibition” value was found to be 11%.

For `CSc1ccc(Oc2cc(/C(=N/O)NC3CCC(C)CC3)ccn2)cc1` (stereo unspecified), the “% inhibition” value was determined as 9%.

Consider `Cc1ccc(/C(=N/O)N(C)Cc2cccnc2)c(OCc2ccccc2F)n1`, for which the “% inhibition” value is 0%.

Consider `Cc1ccc(Oc2ncccc2/C(=N/O)NCC2CC2)c2c1CCC2`, for which the “% inhibition” value is 99%.

As for `CCOc1ccccc1CN/C(=N\O)c1ccc(C)nc1Oc1ccc(C)cc1`, the “% inhibition” value is 67%.

As to `CCCCN(CCCC)CCCNCc1coc(-c2ccc(C)cc2)n1`, the “% inhibition” value amounted to 53%.

With `O/N=C(\NCCN1CCOCC1)c1ccc(Oc2cc(Cl)ccc2Cl)nc1`, the “% inhibition” value came out at 34%.

`COC(=O)C1CCN(/C(=N\O)c2cccnc2OCC(C)C)CC1`: the “% inhibition” value is recorded as 5%.

As to `Cc1cn(Cc2coc(-c3ccc(F)cc3)n2)cn1`, the “% inhibition” value was 9%.

Turning to `COc1ccc(Oc2cc(/C(=N/O)Nc3ccccc3)ccn2)cc1`, the “% inhibition” value is reported as 15%.
